For 40 sequences, PBM binding z-score results are on record in the supplement of paper PMC6555819.

For this assay, the system named is VDR:RXRa (NR concentration 270 nM, RXRa partner concentration 90 nM). The assay can be described thus: PBM binding z-score (relative to random genomic background probes); higher = stronger binding; sequences stand for … in GC…GCGATTGACAGCGTAGAATGAAGG
As to the method:
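Protein-binding microarray (Agilent 4x180K custom design, double-stranded 60-nt probes: 5' GC cap, 34-nt variable region, 24-nt constant primer region; full probe sequence given). Purified or IVT nuclear receptor:RXRα heterodimers (3:1 NR:RXRα, mostly 270:90 nM) or homodimers were incubated for 1 h in PBS with 2% milk and no ligand, then detected with Alexa488 antibodies. Fluorescence from o1-orientation probes (~5 replicates averaged) was converted to z-scores against 500 random hg19 background probes. Variable regions are seed direct-repeat (DR0–DR5) sites, all their single-nucleotide variants and half-site ablations.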
For the sequence AGTATGAGGTTATACGTAGATCAGGGAAGAAAGT, the PBM binding z-score came to 1.34. In the case of GCGACTGGGGCATTAGCAGGTTACCATAACTTAA, the PBM binding z-score was -0.196. Then CCCAGTAGGTTATGGGGCATTCAGGCAACGGTGA, with 0.00537; and GAAACAGGGTCAGCTAGAGGCCAGAGTATGGAAA, with 3.64; and TGTTGTAGATCAATAGAGGTTAAGAAAGTGCGCT, with 1.92.

GCATATAGGTAACACAAGGTGAAAGTCCGATTGT registered a PBM binding z-score of 0.418. In the case of CCGACTCGGGCAAGGTTACCATAACGCACAGCCA, the PBM binding z-score was -0.103. Regarding TGAATGAGGTTAAAGATCAGAGAACGTGGCGTCG, the PBM binding z-score is 1.8. The sequence GCGACTGCGGCAAAGCAGGTTACCATAAGGTTGG yielded a PBM binding z-score of -0.392.

TCTCGGAGGACACGAAGGTCACAGCTTTCCAGAG had a PBM binding z-score of 4.05. Turning to CGTCCAAGGTCATAGTAGGTCAGTGAAGACAGAT, the PBM binding z-score worked out at 5.64. The sequence ATCTCTAGGTAACCATGTTCAGTGAATGCCGAAC came in with a PBM binding z-score of 0.463. Regarding GCGACTGGGGCTTCAGCAGGTTACCATAACTTAA, the PBM binding z-score was -0.361. TCTTGTAGATCAAGCAGGATAAGAAAGCCTGAGT came in with a PBM binding z-score of 0.405. CGAACGAGGGCATGATTTGATAGCAAATGCCGAT showed a PBM binding z-score of 0.55. Under ACTAGTTGGTCAACTGAGGTCACACACAATTCGG stands 5.33. Then CCTAGCAGGCCAATCTGGATCACTCAAGGCTTGA, with -0.611; and ATACCAAGGTGATCGTGAGGTCGTGGATACTAAC, with 2.84; and TCTAGCAGGCCAGAGGGGCACTCAAGAGGTACGG, with -0.288. The sequence CAAACTAGGTCAAGAGTTCAAAGTCCGCTTCCCG had a PBM binding z-score of 6.21. Then GCAGACTGGTGAAACGCAGGTAACTCAGGGTGGC, with -0.985; and TCTTGTAGATCAATAGAGGTCAAGAAAGTGCGCT, with 4.77; and TCGAGAAGGTTACCAATGGGGCATTCAGCTTTCT, with 0.778. Then CCTACTGGACCAAAAAGGTCATTGATGCCGATAA, with 4.77; and CCTAGTTGGTCAGGAGCTCACACACCGGATATGA, with 0.0372. Under CCTTACGGGTCACTGACAAGTTATAGCATTTGGA stands 3.07. CCTTACGGGTCACTGACAGATTATAGCATTTGGA displayed a PBM binding z-score of 3.13. ATACCACGGTGATCGTGAGGTCGTTGATACTAAC yielded a PBM binding z-score of 1.93. CGTCCAAGGTCAATGCTAGGTCAGTGACAGCATT displayed a PBM binding z-score of 4.87. ATCTCTACGTAAAGTTCAGTGAAAGATCGATAGA yielded a PBM binding z-score of 1.67. Consider TCTTGTAAATCAACAGGAGGTTAAGAAAGATCGA, for which the PBM binding z-score was found to be 1.16. On to ATATGTAGGTTAGCTGGTGTCATTCAGACTAGGC, for which the PBM binding z-score amounted to 1.4.

The sequence GGAACGAGGGCATGTTGATAGCAGAGTTTGATGG showed a PBM binding z-score of 0.929.

Turning to CCTTACAGGTCACTCCAGGTTATAGCATCGGAGT, the PBM binding z-score was found to be 4.12. Under ATACCAAGGTGATCGTGAGATCGTTGATACTAAC stands 0.19; under CGTCCAAGGTCAGCTGGTCAGTGAAAGCGACGTG, 2.66. Under ATCTGTAGGTAAAGATAGTTCAGTGAATGCAAAT stands 0.945; under ATACCAAGGCGATCGTGAGGTCGTTGATACTAAC, 1.51.

The sequence CGAACGAGGGAATGAGTTGATAGCAAATGCCGAT displayed a PBM binding z-score of -0.28. Under CAAACTAGGTCACAGAGGTCATAGTCCGTGCGTA stands 8.31.
